Results taken from PubChem BioAssay AID1159580 (chemical genetic matrix, 2015).
The campaign covered roughly 5,500 compounds. About 2,000 (36%) were called active. Roughly 18% stayed inconclusive and do not appear here. Some of the results follow. A number with no mark means an inactive call. Cut-off read from the data, not from the text of the source: active = normalized growth mostly below about 0.91 (no sharp cut-off); inconclusive = no clear call, values can overlap the other calls; inactive = mostly above about 0.92.

Experiment: chemical genetic growth profiling, strain panel (AID 1159580);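 note: tested at 20 µM; growth read once vehicle control cultures reached saturation at 30 °C; 1 = growth at the plate median or of vehicle wells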
Details: growth OD
[1] = S. cerevisiae deletion strains, locus YDR150W, strain NUM1, stronger effect = lower value
[2] = S. cerevisiae deletion strains, locus YGR078C, strain PAC10, stronger effect = lower value
[3] = S. cerevisiae deletion strains, locus YGR229C, strain SMI1, stronger effect = lower value
[4] = S. cerevisiae deletion strains, locus YMR263W, strain SAP30, stronger effect = lower value
[5] = S. cerevisiae deletion strains, locus YMR307W, strain GAS1, stronger effect = lower value
[6] = S. cerevisiae deletion strains, locus YNL128W, strain TEP1, stronger effect = lower value
[7] = S. cerevisiae deletion strains, locus YNL153C, strain GIM3, stronger effect = lower value
[8] = S. cerevisiae deletion strains, locus YPL055C, strain LGE1, stronger effect = lower value
[9] = S. cerevisiae deletion strains, locus YAL013W, strain DEP1, stronger effect = lower value
[10] = S. cerevisiae deletion strains, locus YBR229C, strain ROT2, stronger effect = lower value
[11] = S. cerevisiae deletion strains, locus YCL061C, strain MRC1, stronger effect = lower value
[12] = S. cerevisiae deletion strains, locus YDL101C, strain DUN1, stronger effect = lower value
[13] = S. cerevisiae deletion strains, locus YDL134C, strain PPH21, stronger effect = lower value
[14] = S. cerevisiae deletion strains, locus YEL061C, strain CIN8, stronger effect = lower value
[15] = S. cerevisiae deletion strains, locus YHR030C, strain SLT2, stronger effect = lower value
[16] = S. cerevisiae deletion strains, locus YHR087W, strain rtc3, stronger effect = lower value
[17] = S. cerevisiae deletion strains, locus YJR043C, strain POL32, stronger effect = lower value
[18] = S. cerevisiae deletion strains, locus YJR075W, strain HOC1, stronger effect = lower value
[19] = S. cerevisiae deletion strains, locus YLR039C, strain RIC1, stronger effect = lower value
[20] = S. cerevisiae deletion strains, locus YLR058C, strain SHM2 (second series), stronger effect = lower value
[21] = S. cerevisiae deletion strains, locus YLR085C, strain ARP6, stronger effect = lower value
[22] = S. cerevisiae deletion strains, locus YLR262C, strain YPT6, stronger effect = lower value
[23] = S. cerevisiae deletion strains, locus YML094W, strain GIM5, stronger effect = lower value
[24] = S. cerevisiae deletion strains, locus YMR219W, strain ESC1, stronger effect = lower value
[25] = S. cerevisiae deletion strains, locus YNL298W, strain CLA4 (second series), stronger effect = lower value
[26] = S. cerevisiae deletion strains, locus YNL322C, strain KRE1, stronger effect = lower value
[27] = S. cerevisiae deletion strains, locus YNR030W, strain Alg12, stronger effect = lower value
[28] = S. cerevisiae deletion strains, locus YPL241C, strain CIN2, stronger effect = lower value
[29] = S. cerevisiae deletion strains, locus YPR135W, strain CTF4, stronger effect = lower value

## O=C1C2C=CC=CC2=NC(=S)N1CCN1CCC(=C(c2ccc(F)cc2)c2ccc(F)cc2)CC1 (stereo not given)
S. cerevisiae deletion strains, locus YAL040C, strain CLN3, stronger effect = lower value
  normalized growth: 0.896
S. cerevisiae deletion strains, locus YCL061C, strain MRC1 (second series), stronger effect = lower value
  normalized growth: 1.01
[1]
  normalized growth: 1
S. cerevisiae deletion strains, locus YDR363W, strain ESC2, stronger effect = lower value
  normalized growth: 0.951
S. cerevisiae deletion strains, locus YER002W, strain NOP16, stronger effect = lower value
  normalized growth: 1.04
[2]
  normalized growth: 0.857 (active)
[3]
  normalized growth: 0.717 (active)
[4]
  normalized growth: 0.985
[5]
  normalized growth: 0.707 (active)
[6]
  normalized growth: 1.06
[7]
  normalized growth: 0.578 (active)
S. cerevisiae deletion strains, locus YNL197C, strain WHI3, stronger effect = lower value
  normalized growth: 1.08
S. cerevisiae deletion strains, locus YNL224C, strain SQS1, stronger effect = lower value
  normalized growth: 1.02
S. cerevisiae deletion strains, locus YOR083W, strain WHI5 (second series), stronger effect = lower value
  normalized growth: 0.607 (active)
[8]
  normalized growth: 1.03

## CCOC(=O)Cc1csc(N=CNO)n1
[9]
  normalized growth: 1.01
[10]
  normalized growth: 1.02
[11]
  normalized growth: 1.01
[12]
  normalized growth: 1
[13]
  normalized growth: 1.02
[1]
  normalized growth: 0.892
[14]
  normalized growth: 1.01
[2]
  normalized growth: 1.02
[3]
  normalized growth: 0.997
[15]
  normalized growth: 0.999
[16]
  normalized growth: 1.04
[17]
  normalized growth: 0.989
[18]
  normalized growth: 1.05
[19]
  normalized growth: 0.992
[20]
  normalized growth: 1.02
[21]
  normalized growth: 1.03
[22]
  normalized growth: 0.951
[23]
  normalized growth: 1.02
[24]
  normalized growth: 1.02
[4]
  normalized growth: 0.999
[5]
  normalized growth: 1.03
[6]
  normalized growth: 0.999
[7]
  normalized growth: 1.01
[25]
  normalized growth: 1.05
[26]
  normalized growth: 1.01
[27]
  normalized growth: 1.03
[8]
  normalized growth: 1.02
[28]
  normalized growth: 1.02
[29]
  normalized growth: 1.04
S. cerevisiae strains, strain wild type, stronger effect = lower value
  normalized growth: 1.03

## CCc1nnc(N=CNO)s1
[9]
  normalized growth: 0.956
[10]
  normalized growth: 0.846 (active)
[11]
  normalized growth: 0.913
[12]
  normalized growth: 0.932
[13]
  normalized growth: 0.989
[1]
  normalized growth: 0.978
[14]
  normalized growth: 0.843 (active)
[2]
  normalized growth: 0.973
[3]
  normalized growth: 0.992
[15]
  normalized growth: 0.573 (active)
[16]
  normalized growth: 0.79 (active)
S. cerevisiae deletion strains, locus YJL187C, strain SWE1, stronger effect = lower value
  normalized growth: 0.817 (active)
[17]
  normalized growth: 0.97
[18]
  normalized growth: 0.809 (active)
[19]
  normalized growth: 0.967
[20]
  normalized growth: 1
[21]
  normalized growth: 0.803
[22]
  normalized growth: 0.947
[23]
  normalized growth: 0.855 (active)
[24]
  normalized growth: 0.879 (active)
[4]
  normalized growth: 0.968
[7]
  normalized growth: 0.965
[25]
  normalized growth: 0.823 (active)
[26]
  normalized growth: 1.01
[27]
  normalized growth: 0.944
S. cerevisiae deletion strains, locus YOL006C, strain TOP1, stronger effect = lower value
  normalized growth: 0.465 (active)
[8]
  normalized growth: 0.909
[28]
  normalized growth: 0.99
[29]
  normalized growth: 0.795

## CCOC(=O)c1ccc2nc(N=CNO)sc2c1
S. cerevisiae deletion strains, locus YAR019C, strain CDC15, stronger effect = lower value
  normalized growth: 0.948
S. cerevisiae deletion strains, locus YBL105C, strain PKC1, stronger effect = lower value
  normalized growth: 0.94
S. cerevisiae deletion strains, locus YBR135W, strain CKS1, stronger effect = lower value
  normalized growth: 0.947
S. cerevisiae deletion strains, locus YBR136W, strain MEC1, stronger effect = lower value
  normalized growth: 0.951
S. cerevisiae deletion strains, locus YBR160W, strain CDC28, stronger effect = lower value
  normalized growth: 0.954
S. cerevisiae deletion strains, locus YDL017W, strain CDC7, stronger effect = lower value
  normalized growth: 0.953
S. cerevisiae deletion strains, locus YDL028C, strain MPS1, stronger effect = lower value
  normalized growth: 0.956
[12]
  normalized growth: 0.973
S. cerevisiae deletion strains, locus YDL108W, strain KIN28, stronger effect = lower value
  normalized growth: 0.946
S. cerevisiae deletion strains, locus YDL132W, strain cdc53, stronger effect = lower value
  normalized growth: 0.946
S. cerevisiae deletion strains, locus YDL214C, strain PRR2, stronger effect = lower value
  normalized growth: 0.905
S. cerevisiae deletion strains, locus YDR052C, strain DBF4, stronger effect = lower value
  normalized growth: 0.961
S. cerevisiae deletion strains, locus YDR054C, strain cdc34, stronger effect = lower value
  normalized growth: 0.938
S. cerevisiae deletion strains, locus YDR226W, strain ADK1, stronger effect = lower value
  normalized growth: 0.958
S. cerevisiae deletion strains, locus YDR477W, strain SNF1, stronger effect = lower value
  normalized growth: 0.913
S. cerevisiae deletion strains, locus YER123W, strain YCK3, stronger effect = lower value
  normalized growth: 0.864
S. cerevisiae deletion strains, locus YER133W, strain GLC7, stronger effect = lower value
  normalized growth: 0.888
S. cerevisiae deletion strains, locus YFL009W, strain cdc4, stronger effect = lower value
  normalized growth: 0.938
S. cerevisiae deletion strains, locus YFL029C, strain CAK1, stronger effect = lower value
  normalized growth: 0.951
S. cerevisiae deletion strains, locus YFR003C, strain YPI1, stronger effect = lower value
  normalized growth: 0.951
S. cerevisiae deletion strains, locus YFR019W, strain FAB1, stronger effect = lower value
  normalized growth: 0.909
S. cerevisiae deletion strains, locus YFR028C, strain CDC14, stronger effect = lower value
  normalized growth: 0.967
S. cerevisiae deletion strains, locus YGR040W, strain KSS1, stronger effect = lower value
  normalized growth: 0.919
S. cerevisiae deletion strains, locus YGR052W, strain FMP48, stronger effect = lower value
  normalized growth: 0.983
S. cerevisiae deletion strains, locus YGR092W, strain DBF2, stronger effect = lower value
  normalized growth: 0.771
[15]
  normalized growth: 0.961
S. cerevisiae deletion strains, locus YHR079C, strain IRE1, stronger effect = lower value
  normalized growth: 0.964
S. cerevisiae deletion strains, locus YHR082C, strain KSP1, stronger effect = lower value
  normalized growth: 0.986
S. cerevisiae deletion strains, locus YHR205W, strain SCH9, stronger effect = lower value
  normalized growth: 0.886
S. cerevisiae deletion strains, locus YIL147C, strain SLN1, stronger effect = lower value
  normalized growth: 0.945
S. cerevisiae deletion strains, locus YJL095W, strain BCK1, stronger effect = lower value
  normalized growth: 0.977
S. cerevisiae deletion strains, locus YJL128C, strain PBS2, stronger effect = lower value
  normalized growth: 0.94
S. cerevisiae deletion strains, locus YJL157C, strain FAR1, stronger effect = lower value
  normalized growth: 0.881
S. cerevisiae deletion strains, locus YJR016C, strain ILV3, stronger effect = lower value
  normalized growth: 0.948
S. cerevisiae deletion strains, locus YJR066W, strain TOR1 (second series), stronger effect = lower value
  normalized growth: 0.717
S. cerevisiae deletion strains, locus YJR066W, strain TOR1, stronger effect = lower value
  normalized growth: 0.995
S. cerevisiae deletion strains, locus YKL048C, strain ELM1, stronger effect = lower value
  normalized growth: 0.955
S. cerevisiae deletion strains, locus YKL067W, strain YNK1, stronger effect = lower value
  normalized growth: 0.915
S. cerevisiae deletion strains, locus YKL101W, strain HSL1, stronger effect = lower value
  normalized growth: 0.907
S. cerevisiae deletion strains, locus YKL193C, strain SDS22, stronger effect = lower value
  normalized growth: 0.955
S. cerevisiae deletion strains, locus YKL203C, strain TOR2, stronger effect = lower value
  normalized growth: 0.958
S. cerevisiae deletion strains, locus YLR113W, strain HOG1, stronger effect = lower value
  normalized growth: 0.988
S. cerevisiae deletion strains, locus YLR133W, strain CKI1, stronger effect = lower value
  normalized growth: 0.922
S. cerevisiae deletion strains, locus YLR403W, strain SFP1, stronger effect = lower value
  normalized growth: 0.879
S. cerevisiae deletion strains, locus YML070W, strain DAK1, stronger effect = lower value
  normalized growth: 0.892
S. cerevisiae deletion strains, locus YMR001C, strain CDC5, stronger effect = lower value
  normalized growth: 0.951
S. cerevisiae deletion strains, locus YMR205C, strain PFK2 (second series), stronger effect = lower value
  normalized growth: 0.931
S. cerevisiae deletion strains, locus YMR277W, strain FCP1, stronger effect = lower value
  normalized growth: 0.963
S. cerevisiae deletion strains, locus YNL006W, strain LST8, stronger effect = lower value
  normalized growth: 0.945
S. cerevisiae deletion strains, locus YNL020C, strain ARK1, stronger effect = lower value
  normalized growth: 0.911
S. cerevisiae deletion strains, locus YNL161W, strain CBK1, stronger effect = lower value
  normalized growth: 0.951
S. cerevisiae deletion strains, locus YNL183C, strain NPR1, stronger effect = lower value
  normalized growth: 1
S. cerevisiae deletion strains, locus YNL207W, strain RIO2, stronger effect = lower value
  normalized growth: 0.949
S. cerevisiae deletion strains, locus YNL222W, strain SSU72, stronger effect = lower value
  normalized growth: 0.952
S. cerevisiae deletion strains, locus YNL307C, strain MCK1 (second series), stronger effect = lower value
  normalized growth: 0.926
S. cerevisiae deletion strains, locus YOL078W, strain AVO1, stronger effect = lower value
  normalized growth: 0.958
S. cerevisiae deletion strains, locus YOL136C, strain PFK27, stronger effect = lower value
  normalized growth: 0.892
S. cerevisiae deletion strains, locus YOR061W, strain CKA2, stronger effect = lower value
  normalized growth: 0.894
S. cerevisiae deletion strains, locus YOR119C, strain RIO1, stronger effect = lower value
  normalized growth: 0.908
S. cerevisiae deletion strains, locus YOR231W, strain MKK1, stronger effect = lower value
  normalized growth: 0.938
S. cerevisiae deletion strains, locus YOR329C, strain SCD5, stronger effect = lower value
  normalized growth: 0.947
S. cerevisiae deletion strains, locus YPL031C, strain PHO85, stronger effect = lower value
  normalized growth: 0.867
S. cerevisiae deletion strains, locus YPL153C, strain RAD53, stronger effect = lower value
  normalized growth: 0.88
S. cerevisiae deletion strains, locus YPL204W, strain HRR25, stronger effect = lower value
  normalized growth: 0.889
S. cerevisiae deletion strains, locus YPL209C, strain IPL1, stronger effect = lower value
  normalized growth: 0.947
S. cerevisiae deletion strains, locus YPL256C, strain CLN2, stronger effect = lower value
  normalized growth: 1.02
S. cerevisiae deletion strains, locus YPR025C, strain CCL1, stronger effect = lower value
  normalized growth: 0.95
S. cerevisiae deletion strains, locus YPR106W, strain ISR1, stronger effect = lower value
  normalized growth: 0.968
S. cerevisiae deletion strains, locus YPR111W, strain DBF20, stronger effect = lower value
  normalized growth: 0.963
S. cerevisiae deletion strains, strain NNK1, stronger effect = lower value
  normalized growth: 0.96
S. cerevisiae deletion strains, strain TSCII, stronger effect = lower value
  normalized growth: 0.952
